# Source: PubChem BioAssay AID1626 (SRMLSC, 2009)
# Out of some 220,000 compounds screened, about 2,000 (0.91%) were called active. Inconclusive results (about 2%) are left out. Cut-off read from the data, not from the text of the source: inconclusive = inhibition above about 80% without an active follow-up result; inactive = below that; test concentration not stated here. The list is a sample of the results. Results with a measured potency or affinity are listed apart.
# Assay: M. tuberculosis H37Rv growth inhibitors, H37Rv strain (AID 1626);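 note: bacteria incubated seven days before Alamar blue readout; 0% = bacteria only wells and 100% = bacteria with antibiotic wells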
# Conditions: stronger effect = higher value, concentration not given here
row,SMILES,inhibition
1,CCOP(=O)(OCC)C(Nc1cccc(C(F)(F)F)c1)c1ccc(F)cc1 (stereo unspecified),0.98% (inactive)
2,c1cc2c(cc1C1=NNC(=NC3CC3)SC1)OCCO2,-0.26% (inactive)
3,C=CCN=C1NN=C(c2ccc3c(c2)OCCO3)CS1,-5.3% (inactive)
4,COc1ccccc1NS(=O)(=O)c1cc(NC(=O)c2ccco2)ccc1N1CCOCC1,9.4% (inactive)
5,O=c1[nH]c(=O)n(C2CCCCC2)c(O)c1C1NCCc2ccccc21 (stereo unspecified),-2.63% (inactive)
6,COc1cc(NC(=S)Nc2ccccn2)cc(OC)c1,14.7% (inactive)
7,Cc1cc(C)c(C)c(S(=O)(=O)N2CCN(C(=S)NCC3CCCO3)CC2)c1C (stereo unspecified),9.9% (inactive)
8,O=C(Nc1ccccc1O)c1ccc(Cl)cc1,-5.68% (inactive)
9,COc1ccc(C(=O)Nc2cc(Cl)ccc2OC(=O)c2ccc(OC)cc2)cc1,-1.73% (inactive)
10,CN(C)S(=O)(=O)c1cccc(C(=O)OCC(=O)NC2CCCc3ccccc32)c1 (stereo unspecified),2.51% (inactive)
11,O=C(CSc1nc2ccccc2c(=O)n1-c1ccccc1)N1CCC1,-2.38% (inactive)
12,Cc1ccc(Oc2ccc(C(F)(F)F)cc2[N+](=O)[O-])c([N+](=O)[O-])n1,3.08% (inactive)
13,O=C(Nc1ccc(F)cc1)c1ccccc1Oc1ccc(C(F)(F)F)cc1[N+](=O)[O-],-1.92% (inactive)
14,OCCC1CN(Cc2cnc(-c3ccccc3)s2)CCN1C1CCCCC1 (stereo unspecified),2.22% (inactive)
15,Fc1ccc(N=C2NN=C(c3cc(F)ccc3F)CS2)cc1,9.64% (inactive)
16,COCCn1c(C)cc(C2=NNC(=Nc3ccc(OC)cc3)SC2)c1C,-6.04% (inactive)
17,Cc1cccc(N=C2NN=C(c3ccc4c(c3)OCCO4)CS2)c1,6.79% (inactive)
18,Cc1ccc(C2=NNC(=Nc3ccc(F)cc3)SC2)cc1,5.11% (inactive)
19,Cc1cc(C2=NNC(=Nc3ccccc3)SC2)c(C)n1C,0.04% (inactive)
20,COc1ccc(N=C2NN=C(c3ccc4c(c3)OCCO4)CS2)cc1,-3.14% (inactive)
21,O=C(CCC1CCCCC1)NNC(=O)c1cnccn1,22.5% (inactive)
22,CCCS(=O)(=O)c1csc(C(=O)OC)c1N,-5.25% (inactive)
23,CS(=O)(=O)c1ccc(C(=O)OCC(=O)NC2CCS(=O)(=O)C2)cc1[N+](=O)[O-] (stereo unspecified),2.59% (inactive)
24,CC(C)c1ccc(/C=N/NC(=O)c2nnn(-c3nonc3N)c2CSC2=NCCS2)cc1,-0.79% (inactive)
25,COc1cc(C(=O)N2CCN(S(=O)(=O)c3ccc(F)cc3)CC2)cc(OC)c1OC,-4.16% (inactive)
26,CCOC(=O)N1C2=NC(C(=O)OC)=C(C(=O)OC)[C@@H]3N(C)c4ccc(OC)cc4[C@]23C[C@H]1C(=O)OC,5.46% (inactive)
